Laboratory results reported in ChEMBL document CHEMBL4513216, “Probing the Open Global Health Chemical Diversity Library for Multistage-Active Starting Points for Next-Generation Antimalarials” (ACS Infect Dis, 2020).
Hit rate of the full screen: of about 69,000 compounds, about 8,600 (12%) showed an effect of 50% or more. This is one part of a sample in which strong results are shown more often than they occur.

Test system: Plasmodium berghei
Test: Screen against P. berghei liver stage (PbLuc), transformed with Luciferase, at 10uM
Format: functional, HepG2
Settings: tested at 10 uM

Going from `CN(Cc1nnc(C2CC2)n1C)C1CCN(CCc2cnn(C)c2)C1` (centres undefined) to `Cc1nc(CN(C)C2CCN(Cc3cccc(F)c3)C2)no1` (centres undefined), the INHIBITION rises from 7.08% to 17.5%.

First: CO[C@H]1CCN(S(=O)(=O)c2cn(C)cn2)[C@H]1Cc1ccccc1
Second: O=S(=O)(CCCN1CCCC(Cn2cncn2)C1)c1ccccc1 (centres undefined)
The INHIBITION of the first is lower: -8.85% for the first, 7.67% for the second.

Compared with `Cc1nn(C)c(N(C)C)c1CNC(C)c1cccc(OC(C)C)c1` (centres undefined), `COc1cccc(CC(=O)N2CCc3ncnc(NC(C)C)c3CC2)c1` is lower in INHIBITION: 27.4% for the first, -4.55% for the second.

Compared with `CN(C)CCN(C)C(=O)c1cn(CC2CCCCC2)nn1`, `CC(C)Nc1ncnc2c1CCN(C(=O)CC1CCCC1)CC2` is higher in INHIBITION: -9.54% for the first, 18.3% for the second.

First: O=C(NC1CCCC1)c1cnn2c(-c3ccco3)ccnc12
Second: O=C(NC1CC1)c1cnc(-c2noc3cc(N4CCCCC4)ccc23)s1
The INHIBITION of the first is lower: -16.4% for the first, 95.5% for the second.

First: COC(=O)Cn1c(=O)[nH]c2cn(-c3ccc(Br)cc3)c(=O)n21
Second: COC(=O)CN(C(=O)c1ccc(Cl)cn1)c1cccc(F)c1
The INHIBITION of the first is lower: -38.6% for the first, 33.1% for the second.

Going from `COc1cc(NC2CCS(=O)(=O)C2)ncn1` (centres undefined) to `COc1cccc(C(=O)N2CCc3ncnc(C)c3CC2)c1`, the INHIBITION falls from 33.7% to -34.9%.

Going from `CC(C)c1ccc(C(N)c2cccs2)cc1` (centres undefined) to `Cc1ccc(C(N)c2cccs2)cc1` (centres undefined), the INHIBITION falls from 75.6% to 61.5%.

Going from `Cc1ccc(C(CC(=O)O)NC(=O)CCc2cccs2)cc1` (centres undefined) to `O=C(O)CC(NC(=O)CCCc1cccs1)c1ccc(F)cc1` (centres undefined), the INHIBITION falls from 31% to 18.4%.

Compared with `CC(C)c1ccc(-c2nonc2N)cc1`, `Cc1ccc(C(N)c2cccc(S(C)(=O)=O)c2)cc1` (centres undefined) is higher in INHIBITION: -15.2% for the first, 38.7% for the second.

Compared with `NC(c1ccc(F)cc1)c1cccs1` (centres undefined), `NC(c1ccc(Cl)cc1)c1cccs1` (centres undefined) is lower in INHIBITION: 55% for the first, 22.5% for the second.

First: CS(=O)(=O)c1cccc(C(N)c2ccc(F)cc2)c1 (centres undefined)
Second: O=C(O)Cc1nc2nccc(-c3ccc(F)cc3)n2n1
The INHIBITION of the first is lower: -9.76% for the first, 11.5% for the second.

Going from `CSCC(=O)N1CCCN(Cc2cscn2)CC1` to `c1cc(NCc2cscn2)cc(OCCN2CCCCC2)c1`, the INHIBITION rises from 7.77% to 56.1%.

First: CCc1oc2ccc(NS(=O)(=O)CC)cc2c1C(=O)OC
Second: CCC(C)C(=O)N(CC(=O)OC)c1cccc(C)n1 (centres undefined)
The INHIBITION of the first is lower: 1.41% for the first, 10.6% for the second.

Compared with `CC(C)=CCCC1(C)C=Cc2c(cc(C)n(CC(=O)O)c2=O)O1` (centres undefined), `COC(=O)CN(C(=O)c1cc(C(C)C)no1)c1cccc(F)c1` is lower in INHIBITION: 18.3% for the first, 7.38% for the second.

First: COC(=O)CN(C(=O)c1cccc(F)c1Cl)c1cccc(C)n1
Second: COC(=O)CN(C(=O)C(C)c1c(F)cccc1F)c1cccc(C)n1 (centres undefined)
The INHIBITION of the first is lower: 29.8% for the first, 76% for the second.

Compared with `COC(=O)CN(C(=O)c1cc(C)c(F)cc1F)c1cccc(C)n1`, `CN(C)CCNC(=O)c1ccc2c(-c3nccs3)noc2c1` is lower in INHIBITION: 61.7% for the first, -33% for the second.

Compared with `Cn1cccc1CN(C(=O)Cc1cccs1)C1CC1`, `O=C(CN1CCOC(Cn2cncn2)C1)NCc1cccs1` (centres undefined) is higher in INHIBITION: 6.54% for the first, 34.05% for the second.

Going from `N#Cc1ccc(C(=O)O)nc1C=Cc1cccc(Br)c1` to `COc1cccc(CC(=O)N2CCc3ncnc(C)c3CC2)c1`, the INHIBITION rises from 39.4% to 61.5%.

Compared with `O=C(c1cnc(-c2noc3cc(N4CCCC4)ccc23)s1)N1CCCC1`, `CCN(C)C(=O)c1cnc(-c2noc3cc(N4CCCCC4)ccc23)s1` is higher in INHIBITION: 8.31% for the first, 76.3% for the second.

Compared with `O=C(NCCN1CCCC1)c1ccc2c(-c3nccs3)noc2c1`, `CC1CCN(c2ccc3c(-c4ncc(C(=O)O)s4)noc3c2)CC1` is lower in INHIBITION: 28.2% for the first, 23.1% for the second.

Going from `CC(C)COC(=O)N1CC(=O)N(Cc2ccco2)CC(O)C1` (centres undefined) to `O=C(CCc1cc2n(n1)CCCN(C(=O)[C@H]1CCCO1)C2)NC1CC1`, the INHIBITION falls from 47.2% to 33.4%.

First: CC(C)Nc1ncc(-c2ccncc2)c([C@@H]2CCCO2)n1
Second: CC(C)(C)c1cc(C(=O)N2CCOC(c3cnccn3)C2)[nH]n1 (centres undefined)
The INHIBITION of the first is lower: 11.8% for the first, 12.15% for the second.

Compared with `CN1CCn2c(-c3cnn(C)c3)cnc2C12CCN(CC1CC1)CC2`, `CN1CCC(c2nnc3n2CCN(S(=O)(=O)c2ccccc2)C3)CC1` is higher in INHIBITION: 0.804% for the first, 40.45% for the second.

Compared with `Clc1cncc(NCc2cccc(OCCN3CCOCC3)c2)n1`, `Cc1ccnc(NCc2cccc(OCCN3CCOCC3)c2)n1` is lower in INHIBITION: 58.5% for the first, -21.1% for the second.

Going from `c1ccc(NCc2cccc(OCCN3CCOCC3)c2)nc1` to `c1cncc(CNc2cccc(OCCN3CCCCC3)c2)c1`, the INHIBITION rises from -8.25% to 68%.

Compared with `Cc1csc(CNc2cccc(OCCN3CCCC3)c2)n1`, `Cc1ncsc1CNc1cccc(OCCN2CCCC2)c1` is higher in INHIBITION: 28% for the first, 48.5% for the second.

Going from `NC(=O)C1CCN(CCc2ccc(NCc3cccnc3)cc2)CC1` to `c1cc(CN2CCCCC2)cc(NCc2cc[nH]n2)c1`, the INHIBITION falls from 25.3% to 2.22%.

Going from `CC(C)=CCN1CCN(C(=O)C2CCS(=O)(=O)C2)CC1` (centres undefined) to `Cc1cc(CN2CCC(C3Nc4ccccc4S(=O)(=O)N3)CC2)oc1C` (centres undefined), the INHIBITION rises from 8.4% to 32.8%.

First: Cc1ncn(CCNC(=O)Nc2ccccc2)c(=O)c1C
Second: Cc1ccc(CN(CCCn2ccnc2)Cc2ccccc2O)s1
The INHIBITION of the first is lower: -10.6% for the first, 54.4% for the second.

Going from `Cn1nc(Cn2cccn2)c2c1CN(Cc1ccoc1)C2` to `Cc1ncnc2c1CCN(C(=O)Cc1ccccn1)CC2`, the INHIBITION falls from 20.1% to 14.1%.

First: CCn1ncc2[nH]c(-c3ccc(OC)c(COC)c3)nc21
Second: COc1cccc(C)c1C(=O)N1CCc2ncnc(NCCO)c2CC1
The INHIBITION of the first is lower: -45.8% for the first, 27.6% for the second.

First: COCCCNc1ncnc2c1CCN(C(=O)CC1C=CCC1)CC2 (centres undefined)
Second: COCCNc1ncnc2c1CCN(C(=O)CC1CCC(=O)N1)CC2 (centres undefined)
The INHIBITION of the first is lower: 48.2% for the first, 73.2% for the second.

First: COc1cccc(CC(=O)N2CCc3ncnc(NCCO)c3CC2)c1
Second: Cc1ccc(CN(CCCO)Cc2nc3ccccc3[nH]2)s1
The INHIBITION of the first is higher: 64% for the first, 29.1% for the second.

Going from `CC(C)c1noc(C2CCN(S(=O)(=O)c3cccs3)CC2)n1` to `COc1ccccc1CN(CCCn1ccnc1)CC1CCOC1` (centres undefined), the INHIBITION rises from 17.5% to 43.4%.

Going from `O=C(Nc1cc(C(F)(F)F)c[nH]c1=O)C1CCNCC1` to `Cc1ccc(CN(CCCn2ccnc2)Cc2c[nH]nc2C(C)(C)C)s1`, the INHIBITION rises from 11.9% to 70.1%.

Compared with `Cc1ccc(CN(CCCn2ccnc2)Cc2[nH]cnc2C)s1`, `Cc1ccc(O)c(CN(CCCn2ccnc2)Cc2ccc(C)s2)c1` is higher in INHIBITION: 9.93% for the first, 79.7% for the second.
